Measured values from article PMC7862700, “An all-to-all approach to the identification of sequence-specific readers for epigenetic DNA modifications on cytosine”.

Experiments:
Assay in all cases: DAPPL (digital affinity profiling via proximity ligation, sequencing); 10 mM Tris-HCl pH 7.5, 50 mM NaCl, 1 mM DTT, 4% glycerol, room temperature, 30 min; GST-TFs on glutathione beads, 16-mer random dsDNA library, 0.1% formaldehyde crosslink after washing; high values mean tight binding
FLI1 = target: T1, FLI1 (Homo sapiens, UniProt Q01543 1-452); details: protein: recombinant; tags: N-terminal GST; dsDNA, one strand shown
T1 sequence: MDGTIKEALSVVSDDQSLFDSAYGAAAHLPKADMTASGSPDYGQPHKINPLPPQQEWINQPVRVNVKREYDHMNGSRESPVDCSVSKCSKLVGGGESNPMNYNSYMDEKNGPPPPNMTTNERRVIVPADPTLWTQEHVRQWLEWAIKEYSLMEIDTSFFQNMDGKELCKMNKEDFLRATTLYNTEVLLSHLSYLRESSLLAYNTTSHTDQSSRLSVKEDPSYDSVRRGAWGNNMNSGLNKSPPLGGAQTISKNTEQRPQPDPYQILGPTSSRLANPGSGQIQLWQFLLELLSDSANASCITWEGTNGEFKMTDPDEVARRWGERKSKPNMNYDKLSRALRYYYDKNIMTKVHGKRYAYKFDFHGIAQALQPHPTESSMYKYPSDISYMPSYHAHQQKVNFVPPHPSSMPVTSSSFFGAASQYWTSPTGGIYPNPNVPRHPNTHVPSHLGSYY
How it was run: (§1)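 In yeast, human transcription factors were expressed with a GST fusion, then pulled down on glutathione beads and given DNA barcodes. Pooled with a tag-only sample, they were exposed to 200 nmole of a 16-mer random double-stranded DNA library (Tris/NaCl/DTT/glycerol buffer, room temperature, 30 min), washed, crosslinked with 0.1% formaldehyde, proximity-ligated using BsaI/T4 ligase for 1 h at 37 °C, PCR-amplified and read on an Illumina NextSeq500. Each hexamer's frequency of reads for a factor, divided by the matching frequency for the tag-only sample, gives the binding signal.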

ELK1 = target: T2, ELK1 (Homo sapiens, UniProt P19419 1-428); details: protein: recombinant; tags: N-terminal GST; dsDNA, one strand shown
T2 sequence: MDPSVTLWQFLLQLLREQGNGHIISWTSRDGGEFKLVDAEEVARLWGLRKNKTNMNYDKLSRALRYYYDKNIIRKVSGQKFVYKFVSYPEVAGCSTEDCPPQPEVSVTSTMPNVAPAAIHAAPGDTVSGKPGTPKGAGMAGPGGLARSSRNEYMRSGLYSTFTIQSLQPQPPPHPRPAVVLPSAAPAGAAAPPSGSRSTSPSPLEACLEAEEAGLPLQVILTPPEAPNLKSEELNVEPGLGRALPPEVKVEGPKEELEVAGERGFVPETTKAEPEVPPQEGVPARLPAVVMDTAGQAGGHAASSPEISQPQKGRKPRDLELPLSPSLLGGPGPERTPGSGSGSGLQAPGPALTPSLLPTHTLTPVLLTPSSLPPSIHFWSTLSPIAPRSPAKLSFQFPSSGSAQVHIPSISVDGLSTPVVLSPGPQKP
How it was run: as §1

GABPA = target: T3, GABPA (Homo sapiens, UniProt Q06546 1-454); details: protein: recombinant; tags: N-terminal GST; dsDNA, one strand shown
T3 sequence: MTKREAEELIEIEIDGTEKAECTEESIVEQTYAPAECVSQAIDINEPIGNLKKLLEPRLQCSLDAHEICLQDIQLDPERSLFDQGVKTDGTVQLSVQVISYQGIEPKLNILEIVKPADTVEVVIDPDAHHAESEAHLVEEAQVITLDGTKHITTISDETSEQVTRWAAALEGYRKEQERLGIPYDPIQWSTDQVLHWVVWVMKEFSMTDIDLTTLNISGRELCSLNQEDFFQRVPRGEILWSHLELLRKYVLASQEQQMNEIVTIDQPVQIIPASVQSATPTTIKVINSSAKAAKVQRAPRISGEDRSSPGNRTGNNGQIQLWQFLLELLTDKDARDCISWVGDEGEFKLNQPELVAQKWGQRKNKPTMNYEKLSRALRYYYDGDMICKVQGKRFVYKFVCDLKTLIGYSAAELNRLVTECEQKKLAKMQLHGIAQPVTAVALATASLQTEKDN
How it was run: as §1

ERG = target: T4, ERG (Homo sapiens, UniProt P11308 1-479); details: protein: recombinant; tags: N-terminal GST; dsDNA, one strand shown
T4 sequence: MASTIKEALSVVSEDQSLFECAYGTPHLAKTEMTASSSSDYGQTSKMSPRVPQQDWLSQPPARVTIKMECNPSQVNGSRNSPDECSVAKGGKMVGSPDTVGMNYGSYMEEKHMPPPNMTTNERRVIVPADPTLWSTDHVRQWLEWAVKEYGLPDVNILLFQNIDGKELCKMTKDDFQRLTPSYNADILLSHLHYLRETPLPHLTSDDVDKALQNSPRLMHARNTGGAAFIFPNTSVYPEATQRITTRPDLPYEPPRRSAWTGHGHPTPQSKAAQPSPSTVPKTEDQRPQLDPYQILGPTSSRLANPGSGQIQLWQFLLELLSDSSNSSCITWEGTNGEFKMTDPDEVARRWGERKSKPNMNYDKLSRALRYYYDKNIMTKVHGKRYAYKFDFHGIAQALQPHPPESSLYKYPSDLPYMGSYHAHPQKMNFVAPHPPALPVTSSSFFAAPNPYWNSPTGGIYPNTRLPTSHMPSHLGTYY
How it was run: as §1

ELF1 = ELF1 (Homo sapiens, UniProt P32519 1-619); details: protein: recombinant; tags: N-terminal GST; dsDNA, one strand shown
ELF1, sequence (P32519 whole entry): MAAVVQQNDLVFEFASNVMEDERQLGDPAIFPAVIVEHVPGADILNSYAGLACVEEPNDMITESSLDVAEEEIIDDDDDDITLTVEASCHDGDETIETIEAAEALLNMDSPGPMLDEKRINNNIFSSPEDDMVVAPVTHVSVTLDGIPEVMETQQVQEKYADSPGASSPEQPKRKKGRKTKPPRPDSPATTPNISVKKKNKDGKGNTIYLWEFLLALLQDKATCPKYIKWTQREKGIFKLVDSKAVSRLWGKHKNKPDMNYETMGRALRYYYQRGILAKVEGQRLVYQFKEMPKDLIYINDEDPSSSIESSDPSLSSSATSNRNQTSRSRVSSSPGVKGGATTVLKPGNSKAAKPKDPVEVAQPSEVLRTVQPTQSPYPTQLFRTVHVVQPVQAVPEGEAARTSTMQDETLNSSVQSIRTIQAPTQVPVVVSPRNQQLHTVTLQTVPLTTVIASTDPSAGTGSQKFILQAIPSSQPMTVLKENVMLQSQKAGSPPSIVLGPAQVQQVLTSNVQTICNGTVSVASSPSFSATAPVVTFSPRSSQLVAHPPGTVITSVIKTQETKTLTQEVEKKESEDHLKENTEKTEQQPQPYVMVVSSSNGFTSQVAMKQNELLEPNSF
How it was run: as §1

EHF = target: T5, EHF (Homo sapiens, UniProt Q9NZC4 1-300); details: protein: recombinant; tags: N-terminal GST; dsDNA, one strand shown
T5 sequence: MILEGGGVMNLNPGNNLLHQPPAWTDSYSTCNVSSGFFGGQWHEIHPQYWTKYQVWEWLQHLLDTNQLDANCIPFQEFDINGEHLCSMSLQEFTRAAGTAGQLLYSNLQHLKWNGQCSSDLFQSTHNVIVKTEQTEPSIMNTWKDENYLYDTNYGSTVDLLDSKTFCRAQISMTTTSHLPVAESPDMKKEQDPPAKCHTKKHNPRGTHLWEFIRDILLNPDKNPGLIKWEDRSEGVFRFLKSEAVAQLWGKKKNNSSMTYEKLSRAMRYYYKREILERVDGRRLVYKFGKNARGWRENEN
How it was run: as §1

SPI1 = SPI1 (Homo sapiens, UniProt P17947 1-270); details: protein: recombinant; tags: N-terminal GST; dsDNA, one strand shown
How it was run: as §1

SPIB = SPIB (Homo sapiens, UniProt Q01892 1-262); details: protein: recombinant; tags: N-terminal GST; dsDNA, one strand shown
SPIB, sequence (Q01892 whole entry): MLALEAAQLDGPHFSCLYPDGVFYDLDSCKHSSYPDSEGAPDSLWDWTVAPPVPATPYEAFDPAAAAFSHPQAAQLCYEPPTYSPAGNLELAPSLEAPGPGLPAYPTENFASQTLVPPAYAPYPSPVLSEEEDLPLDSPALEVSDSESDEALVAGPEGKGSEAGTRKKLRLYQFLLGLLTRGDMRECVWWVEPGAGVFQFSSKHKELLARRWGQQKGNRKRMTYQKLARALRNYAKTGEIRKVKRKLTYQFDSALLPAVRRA
How it was run: as §1

ELK3 = target: T6, ELK3 (Homo sapiens, UniProt P41970 1-407); details: protein: recombinant; tags: N-terminal GST; dsDNA, one strand shown
T6 sequence: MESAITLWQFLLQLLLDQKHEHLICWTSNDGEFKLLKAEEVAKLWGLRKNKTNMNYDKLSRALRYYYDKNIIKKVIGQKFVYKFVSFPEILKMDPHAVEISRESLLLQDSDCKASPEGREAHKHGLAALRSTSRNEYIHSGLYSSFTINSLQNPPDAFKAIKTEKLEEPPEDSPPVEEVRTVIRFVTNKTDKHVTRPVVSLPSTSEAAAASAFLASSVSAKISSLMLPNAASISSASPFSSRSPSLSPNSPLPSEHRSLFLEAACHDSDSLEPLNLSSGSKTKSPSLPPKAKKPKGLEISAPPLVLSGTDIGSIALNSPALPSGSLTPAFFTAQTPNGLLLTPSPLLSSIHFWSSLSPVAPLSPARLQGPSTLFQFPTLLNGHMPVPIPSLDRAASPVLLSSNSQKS
How it was run: as §1

FEV = target: T7, FEV (Homo sapiens, UniProt Q99581 1-238); details: protein: recombinant; tags: N-terminal GST; dsDNA, one strand shown
T7 sequence: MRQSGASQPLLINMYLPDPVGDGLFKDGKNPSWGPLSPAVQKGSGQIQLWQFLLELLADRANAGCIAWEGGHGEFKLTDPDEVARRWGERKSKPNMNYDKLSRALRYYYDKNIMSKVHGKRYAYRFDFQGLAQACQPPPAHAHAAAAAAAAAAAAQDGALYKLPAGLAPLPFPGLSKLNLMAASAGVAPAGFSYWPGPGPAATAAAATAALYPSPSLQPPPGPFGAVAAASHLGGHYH
How it was run: as §1

ETV5 = ETV5 (Homo sapiens, UniProt P41161 1-510); details: protein: recombinant; tags: N-terminal GST; dsDNA, one strand shown
ETV5, sequence (P41161 whole entry): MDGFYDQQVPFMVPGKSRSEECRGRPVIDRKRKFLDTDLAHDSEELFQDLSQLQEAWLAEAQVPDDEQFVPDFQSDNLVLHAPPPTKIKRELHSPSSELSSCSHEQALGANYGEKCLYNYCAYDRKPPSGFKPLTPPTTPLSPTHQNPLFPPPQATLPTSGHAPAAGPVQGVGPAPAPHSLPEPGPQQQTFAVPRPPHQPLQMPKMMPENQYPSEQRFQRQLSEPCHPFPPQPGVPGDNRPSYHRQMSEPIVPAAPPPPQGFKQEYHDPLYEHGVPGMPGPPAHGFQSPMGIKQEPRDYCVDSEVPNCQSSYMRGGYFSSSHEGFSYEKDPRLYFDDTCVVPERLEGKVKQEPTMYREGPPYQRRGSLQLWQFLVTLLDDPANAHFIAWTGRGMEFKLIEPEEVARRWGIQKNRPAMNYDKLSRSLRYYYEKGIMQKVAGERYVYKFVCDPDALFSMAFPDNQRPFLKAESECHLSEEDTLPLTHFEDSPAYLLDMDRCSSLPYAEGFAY
How it was run: as §1

HSF1 = HSF1 (Homo sapiens, UniProt Q00613 1-529); details: protein: recombinant; tags: N-terminal GST; chain copies: 3; dsDNA, one strand shown
HSF1, sequence (Q00613 whole entry): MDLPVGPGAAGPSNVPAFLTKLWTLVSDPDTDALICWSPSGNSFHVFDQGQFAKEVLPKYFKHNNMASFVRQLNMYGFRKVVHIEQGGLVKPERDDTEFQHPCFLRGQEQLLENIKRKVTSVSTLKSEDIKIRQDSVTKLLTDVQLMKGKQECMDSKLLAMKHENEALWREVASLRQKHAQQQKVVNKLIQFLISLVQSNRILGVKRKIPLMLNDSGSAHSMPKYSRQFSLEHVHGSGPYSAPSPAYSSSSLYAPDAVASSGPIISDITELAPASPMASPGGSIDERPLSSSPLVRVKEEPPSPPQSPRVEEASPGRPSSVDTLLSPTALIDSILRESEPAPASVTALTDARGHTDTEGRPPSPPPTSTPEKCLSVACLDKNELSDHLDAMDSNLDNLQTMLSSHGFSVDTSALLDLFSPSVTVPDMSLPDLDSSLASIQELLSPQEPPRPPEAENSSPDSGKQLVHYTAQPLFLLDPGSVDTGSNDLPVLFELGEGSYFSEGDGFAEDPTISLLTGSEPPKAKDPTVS
How it was run: as §1

SPIC = target: T8, SPIC (Homo sapiens, UniProt Q8N5J4 1-248); details: protein: recombinant; tags: N-terminal GST; dsDNA, one strand shown
T8 sequence: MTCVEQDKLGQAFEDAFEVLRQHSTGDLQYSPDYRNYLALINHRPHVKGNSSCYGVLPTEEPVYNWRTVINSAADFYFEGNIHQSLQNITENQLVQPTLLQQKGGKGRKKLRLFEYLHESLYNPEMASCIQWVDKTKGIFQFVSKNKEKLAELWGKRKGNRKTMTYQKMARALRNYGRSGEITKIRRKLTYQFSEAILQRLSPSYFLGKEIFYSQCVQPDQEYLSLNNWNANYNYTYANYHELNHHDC
How it was run: as §1

ELF4 = ELF4 (Homo sapiens, UniProt Q99607 1-663); details: protein: recombinant; tags: N-terminal GST; dsDNA, one strand shown
ELF4, sequence (Q99607 whole entry): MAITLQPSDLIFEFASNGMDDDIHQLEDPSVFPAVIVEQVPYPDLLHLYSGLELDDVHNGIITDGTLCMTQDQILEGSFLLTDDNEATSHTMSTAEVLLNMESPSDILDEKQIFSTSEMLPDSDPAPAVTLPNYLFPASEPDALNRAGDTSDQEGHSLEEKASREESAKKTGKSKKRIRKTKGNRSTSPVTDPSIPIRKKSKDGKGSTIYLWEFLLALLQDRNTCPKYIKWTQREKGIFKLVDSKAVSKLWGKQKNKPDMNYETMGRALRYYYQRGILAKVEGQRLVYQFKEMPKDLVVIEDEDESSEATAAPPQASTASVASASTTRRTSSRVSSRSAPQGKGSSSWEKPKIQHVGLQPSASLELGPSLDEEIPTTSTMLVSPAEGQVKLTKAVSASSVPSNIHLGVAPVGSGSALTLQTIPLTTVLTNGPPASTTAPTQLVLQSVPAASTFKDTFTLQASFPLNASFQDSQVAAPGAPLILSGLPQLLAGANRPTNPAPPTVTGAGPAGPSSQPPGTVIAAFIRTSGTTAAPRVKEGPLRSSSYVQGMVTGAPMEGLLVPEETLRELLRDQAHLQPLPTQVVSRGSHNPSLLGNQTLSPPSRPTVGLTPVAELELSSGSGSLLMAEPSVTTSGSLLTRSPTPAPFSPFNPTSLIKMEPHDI
How it was run: as §1

ELK4 = target: T9, ELK4 (Homo sapiens, UniProt P28324-2 1-405); details: protein: recombinant; tags: N-terminal GST; dsDNA, one strand shown
T9 sequence: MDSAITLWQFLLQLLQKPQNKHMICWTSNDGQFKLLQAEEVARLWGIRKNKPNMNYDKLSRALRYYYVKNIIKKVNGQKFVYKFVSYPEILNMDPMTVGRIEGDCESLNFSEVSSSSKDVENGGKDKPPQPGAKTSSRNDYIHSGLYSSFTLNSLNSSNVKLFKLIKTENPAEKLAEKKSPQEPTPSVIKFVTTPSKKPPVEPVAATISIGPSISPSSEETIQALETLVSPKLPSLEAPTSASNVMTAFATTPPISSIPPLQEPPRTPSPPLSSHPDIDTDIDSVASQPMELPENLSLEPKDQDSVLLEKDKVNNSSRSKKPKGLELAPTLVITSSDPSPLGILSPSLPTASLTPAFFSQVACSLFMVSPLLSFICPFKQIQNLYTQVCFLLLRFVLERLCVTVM
How it was run: as §1

ETV2 = target: T10, ETV2 (Homo sapiens, UniProt O00321 1-342); details: protein: recombinant; tags: N-terminal GST; dsDNA, one strand shown
T10 sequence: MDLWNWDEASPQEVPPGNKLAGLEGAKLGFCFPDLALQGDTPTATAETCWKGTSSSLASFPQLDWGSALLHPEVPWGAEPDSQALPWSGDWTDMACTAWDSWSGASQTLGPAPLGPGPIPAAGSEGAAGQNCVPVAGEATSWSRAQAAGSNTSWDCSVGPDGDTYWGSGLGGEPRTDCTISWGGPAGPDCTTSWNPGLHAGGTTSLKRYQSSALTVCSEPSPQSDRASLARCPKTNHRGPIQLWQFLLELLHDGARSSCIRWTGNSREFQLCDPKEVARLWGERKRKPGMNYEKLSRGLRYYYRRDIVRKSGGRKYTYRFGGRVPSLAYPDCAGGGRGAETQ
How it was run: as §1

ELF3 = target: T11, ELF3 (Homo sapiens, UniProt P78545 1-371); details: protein: recombinant; tags: N-terminal GST; dsDNA, one strand shown
T11 sequence: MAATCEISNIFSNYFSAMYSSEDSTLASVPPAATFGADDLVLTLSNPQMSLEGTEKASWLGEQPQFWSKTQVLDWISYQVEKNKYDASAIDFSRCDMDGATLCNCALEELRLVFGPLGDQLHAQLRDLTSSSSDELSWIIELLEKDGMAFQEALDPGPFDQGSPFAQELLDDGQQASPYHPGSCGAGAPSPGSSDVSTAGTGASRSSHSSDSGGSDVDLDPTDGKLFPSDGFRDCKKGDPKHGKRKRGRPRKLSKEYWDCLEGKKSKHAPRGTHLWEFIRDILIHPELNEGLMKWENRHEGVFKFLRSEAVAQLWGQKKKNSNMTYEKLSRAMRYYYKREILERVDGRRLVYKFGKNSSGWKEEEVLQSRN
How it was run: as §1

CRX = CRX (Homo sapiens, UniProt O43186 1-299); details: protein: recombinant; tags: N-terminal GST; dsDNA, one strand shown
CRX, sequence (O43186 whole entry): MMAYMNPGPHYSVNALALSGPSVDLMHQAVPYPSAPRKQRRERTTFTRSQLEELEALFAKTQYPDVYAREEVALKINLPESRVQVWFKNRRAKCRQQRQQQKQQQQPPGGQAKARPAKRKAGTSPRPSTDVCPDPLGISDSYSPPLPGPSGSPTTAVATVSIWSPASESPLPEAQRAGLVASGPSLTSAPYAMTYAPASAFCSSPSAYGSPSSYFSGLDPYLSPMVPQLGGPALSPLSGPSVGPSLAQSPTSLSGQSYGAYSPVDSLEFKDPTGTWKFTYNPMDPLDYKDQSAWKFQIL
How it was run: as §1

ETV1 = ETV1 (Homo sapiens, UniProt P50549 1-477); details: protein: recombinant; tags: N-terminal GST; dsDNA, one strand shown
ETV1, sequence (P50549 whole entry): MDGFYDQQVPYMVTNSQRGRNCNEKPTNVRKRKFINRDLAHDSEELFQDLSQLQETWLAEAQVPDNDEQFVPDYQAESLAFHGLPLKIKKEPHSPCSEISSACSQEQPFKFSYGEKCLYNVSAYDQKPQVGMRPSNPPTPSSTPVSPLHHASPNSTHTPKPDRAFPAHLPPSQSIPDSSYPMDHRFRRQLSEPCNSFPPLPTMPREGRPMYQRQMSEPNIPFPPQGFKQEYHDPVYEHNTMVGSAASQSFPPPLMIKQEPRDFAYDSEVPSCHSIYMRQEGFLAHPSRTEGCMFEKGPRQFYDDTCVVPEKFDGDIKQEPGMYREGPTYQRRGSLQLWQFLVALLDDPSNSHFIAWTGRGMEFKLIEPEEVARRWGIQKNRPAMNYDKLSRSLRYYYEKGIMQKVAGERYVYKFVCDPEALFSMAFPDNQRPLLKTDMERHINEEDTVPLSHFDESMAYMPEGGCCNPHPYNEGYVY
How it was run: as §1

Sequence: AAAGAC
- binding signal (FLI1): 1.06 fold enrichment (6-mer frequency, TF over GST control)
- binding signal (ELK1): 1.07 fold enrichment (6-mer frequency, TF over GST control)
- binding signal (GABPA): 1.02 fold enrichment (6-mer frequency, TF over GST control)
- binding signal (ERG): 1.07 fold enrichment (6-mer frequency, TF over GST control)
- binding signal (ELF1): 1 fold enrichment (6-mer frequency, TF over GST control)
- binding signal (EHF): 1.05 fold enrichment (6-mer frequency, TF over GST control)
- binding signal (SPI1): 1.1 fold enrichment (6-mer frequency, TF over GST control)
- binding signal (SPIB): 1.08 fold enrichment (6-mer frequency, TF over GST control)
- binding signal (ELK3): 1.02 fold enrichment (6-mer frequency, TF over GST control)
- binding signal (FEV): 1.06 fold enrichment (6-mer frequency, TF over GST control)
- binding signal (ETV5): 1.05 fold enrichment (6-mer frequency, TF over GST control)
- binding signal (HSF1): 1.11 fold enrichment (6-mer frequency, TF over GST control)
- binding signal (SPIC): 1.01 fold enrichment (6-mer frequency, TF over GST control)
- binding signal (ELF4): 1.04 fold enrichment (6-mer frequency, TF over GST control)
- binding signal (ELK4): 1.04 fold enrichment (6-mer frequency, TF over GST control)
- binding signal (ETV2): 1.03 fold enrichment (6-mer frequency, TF over GST control)
- binding signal (ELF3): 1.01 fold enrichment (6-mer frequency, TF over GST control)
- binding signal (CRX): 1.13 fold enrichment (6-mer frequency, TF over GST control)
- binding signal (ETV1): 1.03 fold enrichment (6-mer frequency, TF over GST control)
